Source: PubChem
This is a sample that favours compounds with a hit; in the whole collection about 2.8% have one here.
KKLEB cytotox: cytotoxicity in KKLEB CF airway cells, primary screen, cytotoxicity control for CF NF-kB inhibitor project, cell-based, uHTS, fluorescence assay plates | 360,000 tested, 0.36% active | activity change (cytotoxicity), % at 5 µM | KKLEB CF airway cells viability, ATPlite luminescence, overnight; active compounds read low; cells stimulated with P. aeruginosa culture filtrate;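 active = corrected activity change at or below -50% at 5 µM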
CF NFkB inh: inhibitors of PAF-induced NF-kB signaling, primary screen, cell-based, GFP fluorescence, uHTS; KKLEB NF-kB-GFP reporter, GFP fluorescence overnight; inhibition, % at 5 µM; 360,000 tested, 0.86% active; AID 588850, 2011;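 active = at least 50% inhibition at 5 µM, scaled per plate between neutral and stimulator controls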;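 also: PAF is a Pseudomonas aeruginosa culture filtrate used as stimulus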
Peg3 promoter: Peg3 promoter-driven luciferase inhibitors, primary screen, cell-based, HeLa, luciferase luminescence. 360,000 tested, 1.7% active. HeLa PEG-Prom luciferase reporter, overnight. inhibition, % at 20 µM. AID 588405, 2011;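 active = inhibition of at least 50% at 20 µM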
Beta2AR agonist: beta2AR agonists driving receptor internalization, primary screen, cell-based, FAP fluorogen, flow cytometry | Beta-2 adrenergic receptor (Homo sapiens), P07550 | Am2.2-beta2AR cells | response, % (no concentration beside the values) | 340,000 tested, 0.43% active;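 active = response above a set limit, near 3 SD of response in nonfluorescent compounds, cut at about 42% in these data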
Target sequence (P07550 whole entry, looked up): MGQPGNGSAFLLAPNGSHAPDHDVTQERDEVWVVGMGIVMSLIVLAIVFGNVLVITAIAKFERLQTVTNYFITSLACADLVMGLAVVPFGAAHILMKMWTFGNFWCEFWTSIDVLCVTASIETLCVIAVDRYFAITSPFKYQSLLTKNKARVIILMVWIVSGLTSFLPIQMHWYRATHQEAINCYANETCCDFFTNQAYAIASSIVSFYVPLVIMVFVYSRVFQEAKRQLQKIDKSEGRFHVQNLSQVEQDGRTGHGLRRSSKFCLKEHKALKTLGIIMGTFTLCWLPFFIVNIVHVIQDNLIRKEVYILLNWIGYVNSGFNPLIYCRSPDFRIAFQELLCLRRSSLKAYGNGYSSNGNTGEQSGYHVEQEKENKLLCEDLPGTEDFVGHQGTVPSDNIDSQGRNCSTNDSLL
HIF-2a block: HIF-2a reporter inhibitors, primary screen, luminescence, 786-0 RCC cells | 786-0 RCC cells HIF-2a reporter, luciferase luminescence, overnight | inhibition, % at 18.8 µM | 360,000 tested, 0.72% active;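 active = inhibition of the luminescence signal of 40% or more relative to plate controls, in a single-dose primary screen at 18.75 µM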
MITF TRPM1 inh: inhibitors of MITF-dependent TRPM1 promoter reporter, primary screen, cell-based, SK-MEL-5, single point, luciferase; inhibition, % at 12.5 µM; AID 488899, 2010; SK-MEL-5 TRPM1 promoter luciferase, 24 h; 330,000 tested, 0.83% active;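 active = mean inhibition across replicates of 60% or more, whatever share of single replicates reaches that level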
Beta2AR ag CP1: beta2AR agonists via receptor internalization, confirmation, cell-based, FAP fluorogen, flow cytometry, single point, cherry pick 1; 1,100 tested, 25% active; Am2.2-beta2AR cells, FAP surface receptor; active compounds read low; percent response (surface receptor), % at 10 µM; AID 540358, 2011; shares compounds with Beta2AR agonist;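 active = surface receptor percent response at or below 58%, roughly 3 SD from nonfluorescent compounds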
B2AR FAP counter: fluorescence artifact in beta-2AR agonist FAP counterscreen. shares compounds with Beta2AR agonist. Am2.2 cells, FAP fluorogen flow cytometry; active compounds read low. calls only at 10 µM. 1,100 tested, under 10 active. AID 588765;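 active = percent response below a set limit in fluorescence channel 1 and below 50% in channel 8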
Of the large screens only hits and unclear results are named; the others gave an inactive call (follow-up assays come after a bar, where shown).

O=C(OCc1c(F)cccc1Cl)c1cnc2ccccc2n1	Beta2AR agonist 46 | Beta2AR ag CP1 inactive | B2AR FAP counter inactive
COc1cccc(-n2c(SCC(=O)N3CCOCC3)nnc2-c2c[nH]c3ccccc23)c1	none (no result: MITF TRPM1 inh)
COc1ccc(OC)c(C2C(C(=O)c3ccc(C)o3)=C(O)C(=O)N2CCCN2CCOCC2)c1 (stereo not drawn)	none
Cc1nn(-c2ccccn2)c2nc(-c3cccs3)cc(C(=O)NCc3ccco3)c12	Beta2AR agonist 43 | Beta2AR ag CP1 inactive | B2AR FAP counter inactive
COc1ccc([C@H]2/C=C\CN(C(=O)c3ccc(C)cc3)[C@@H](C)C(=O)N2Cc2ccc(F)cc2)cc1	none | Beta2AR ag CP1 inactive | B2AR FAP counter inactive
C[C@@H]1CN([C@@H](C)CO)C(=O)CCCn2nncc2CO[C@@H]1CN(C)S(C)(=O)=O	none (no result: Beta2AR agonist, MITF TRPM1 inh)
CCOC(=O)C1=CCN(S(=O)(=O)c2ccc(Br)cc2)C1c1ccc(C)cc1 (stereo not drawn)	none (no result: Beta2AR agonist, MITF TRPM1 inh)
Nc1cccc(C(=O)OCC(=O)Nc2cccc3c2C(=O)c2ccccc2C3=O)c1	none
COc1ccc(N2C(=O)CS/C2=N\C(=S)Nc2ccccc2)cc1	none | Beta2AR ag CP1 inactive | B2AR FAP counter inactive
CCN(C(=O)c1ccc(NC(C)=O)cc1)c1ccccc1	none
CC(C)CNc1ncnc2c1sc1nc(N3CCOCC3)c3c(c12)CC(C)(C)OC3	none | Beta2AR ag CP1 inactive | B2AR FAP counter inactive
COc1cc(C(CCN2CCCC2)c2c(OC)cc(OC)c3c(C)cc(=O)oc23)cc(OC)c1OC (stereo not drawn)	none (no result: MITF TRPM1 inh)
CCOC(=O)c1[nH]c2ccc(OC)cc2c1NC(=O)CN1CCC2(CC1)OCCO2	none
COc1ccc(C#Cc2c(-c3ccc(OC)cc3)oc3ccc(-c4ccc(OC)cc4)cc23)cc1	none
O=C(Cn1nnc(-c2ccccc2)n1)Nc1ccccc1N1CCOCC1	none | Beta2AR ag CP1 43.3 | B2AR FAP counter inactive
CC1=C2CCCC[C@@]23C2C(=O)N(C)C(=O)[C@@H]2ON3OC1 (stereo partly drawn)	none (no result: KKLEB cytotox, CF NFkB inh, Peg3 promoter, Beta2AR agonist, MITF TRPM1 inh)
CC1(C)Cc2c(c(-c3ccco3)nc3sc4c(NCC5CCCO5)ncnc4c23)CO1 (stereo not drawn)	Beta2AR agonist 83 | Beta2AR ag CP1 10 | B2AR FAP counter inactive
CC1(C(=O)Nc2cccc(C(F)(F)F)c2)Cc2c(-c3ccccc3)ccnc2O1 (stereo not drawn)	none (no result: Beta2AR agonist, MITF TRPM1 inh)
CCOc1ccccc1N=NC1C(=O)N(C(N)=S)N=C1C (stereo not drawn)	none | Beta2AR ag CP1 inactive | B2AR FAP counter inactive
N#Cc1c(N2CCCC2)nc(N)c2c(N)nc(N3CCCC3)cc12	Beta2AR agonist 46 | Beta2AR ag CP1 inactive | B2AR FAP counter inactive
NC(=O)CC(NC(=O)c1ccccc1)c1ccc(N2CCN(c3ccccn3)CC2)c([N+](=O)[O-])c1 (stereo not drawn)	none | Beta2AR ag CP1 inactive | B2AR FAP counter inactive
CC(NCCc1ccc(O)cc1)C(O)c1ccc(O)cc1 (stereo not drawn)	none | Beta2AR ag CP1 inactive | B2AR FAP counter inactive
CCOC(=O)[C@@H]1[C@H]2COc3ccccc3[C@@H]2N2C(=O)N(c3ccc(Br)cc3)C(=O)[C@@]12C	none (no result: Beta2AR agonist, MITF TRPM1 inh)
CN(Cc1ccccc1)S(=O)(=O)c1ccc(NS(=O)(=O)Cc2ccccc2)cc1	Beta2AR agonist 47.8 | Beta2AR ag CP1 33.7 | B2AR FAP counter inactive
Cc1ccc(CNC(=O)CCCc2c[nH]c3ccccc23)cc1	Beta2AR agonist 52 | Beta2AR ag CP1 inactive | B2AR FAP counter inactive
CCCCCNC(=O)C(c1ccc(C#N)cc1)n1c(=O)c(-c2ccco2)nc2ccccc21 (stereo not drawn)	none (no result: KKLEB cytotox, CF NFkB inh, Peg3 promoter, Beta2AR agonist, MITF TRPM1 inh)
